Data taken from PubChem BioAssay (Tox21).
Results filed as inconclusive are left out. Calls of active or inactive are those of the source. Unless noted, calls come from the whole dose curve; as a rule, active = well fitted curve in the direction sought with a large enough effect in the repeat runs; inconclusive = weak or mixed curves; inactive = no such curve, though single readings can be large; an effect the other way counts as inactive or inconclusive. Residues, ends and D or L forms follow the SMILES beside them.

Tests used:
[1] = qHTS assay to test for compound auto fluorescence at 535 nm (green) in HEK293 cells (AID 720680)
[2] = qHTS assay to test for compound auto fluorescence at 460 nm (blue) in HEK293 cell free culture (AID 720681)
How it was run: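 Blue fluorescence (Ex 405/Em 460 nm, triamterene-equivalent) was read immediately after pin transfer of compound or DMSO into medium (DMEM, 10% FBS) without cells.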

[3] = qHTS assay to test for compound auto fluorescence at 535 nm (green) in HEK293 cell free culture (AID 720682)
How it was run: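 No cells present: wells hold DMEM supplemented with 10% FBS, into which compound or vehicle is pinned. Green emission is then recorded (485 nm excitation, 535 nm emission) and scaled to fluorescein.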

[4] = qHTS assay to test for compound auto fluorescence at 590 nm (red) in HEK293 cell free culture (AID 720683)
How it was run: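 Red-channel autofluorescence of compounds in culture medium (DMEM, 10% FBS), no cells, measured at 540/590 nm. Rose Bengal sodium is the reference fluorophore for equivalence.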

[5] = qHTS assay to test for compound auto fluorescence at 590 nm (red) in HepG2 cell free culture (AID 720684)
How it was run: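 No cells present: MEM + 10% FBS only. Compound pinned in, red label read (540/590 nm). Activity = fluorescence equivalent to Rose Bengal sodium.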

[6] = qHTS assay to test for compound auto fluorescence at 460 nm (blue) in HepG2 cell free culture (AID 720685)
How it was run: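 Cell-free plates of MEM plus 10% FBS received 23 nL compound or DMSO vehicle; blue-channel (405/460 nm) intensity scored against triamterene as reference fluorophore.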

[7] = qHTS assay to test for compound auto fluorescence at 535 nm (green) in HepG2 cell free culture (AID 720686)
[8] = qHTS assay to test for compound auto fluorescence at 460 nm (blue) in HepG2 cells (AID 720687)
How it was run: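 Blue-channel autofluorescence (Ex/Em 405/460 nm, triamterene-equivalent) was measured after 1 hr compound exposure at 37 C, 5% CO2. Cells were HepG2, plated overnight at 37 C in MEM plus 10% FBS.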

[9] = target: Glucocorticoid receptor (Homo sapiens) (UniProt P04150); assay: qHTS assay to identify small molecule agonists of the glucocorticoid receptor (GR) signaling pathway (AID 720691; active = well fitted activation curve with a large enough effect in the signal ratio in the repeat runs, not every such curve was filed as active; the % refers to the signal ratio)
How it was run: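 Agonist-mode qHTS in HeLa cells stably expressing a glucocorticoid-response-element beta-lactamase reporter. Fluorescence intensity read with FRET substrate (2 h, room temperature) after 18 h compound treatment at 37 C.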

[10] = target: Glucocorticoid receptor (Homo sapiens) (UniProt P04150); assay: qHTS assay to identify small molecule antagonists of the glucocorticoid receptor (GR) signaling pathway (AID 720692; active = well fitted inhibition curve with a large enough effect in the signal ratio in the repeat runs, not every such curve was filed as active; the % refers to the signal ratio)
How it was run: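 Inhibition of dexamethasone-driven (5 nM final) beta-lactamase expression was measured in GRE-reporter HeLa cells over 18 h at 37C. Fluorescence was read after 2 h with the B/G FRET substrate at room temperature.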

[11] = qHTS assay to identify small molecule antagonists of the glucocorticoid receptor (GR) signaling pathway - cell viability counter screen (AID 720693); note: nearly all actives have a fitted effect of over 55% in size
[12] = qHTS assay for identifying genotoxic compounds that show differential cytotoxicity against isogenic chicken DT40 cell lines with known DNA damage response pathways - wild type cell line (AID 743012); note: nearly all actives have a fitted effect of over 60% in size
How it was run: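 Viability by ATP luminescence (CellTiter-Glo, 30 min RT) after 40 h compound treatment at 37 C/5% CO2, using 300 parental DNA repair-proficient DT40 cells per well.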

[13] = qHTS assay for identifying genotoxic compounds that show differential cytotoxicity against isogenic chicken DT40 cell lines with known DNA damage response pathways - Rev3 mutant cell line (AID 743014); note: nearly all actives have a fitted effect of over 55% in size
[14] = qHTS assay for identifying genotoxic compounds that show differential cytotoxicity against isogenic chicken DT40 cell lines with known DNA damage response pathways - Rad54/Ku70 mutant cell line (AID 743015); note: nearly all actives have a fitted effect of over 60% in size
[15] = qHTS assay to identify small molecule antagonists of the androgen receptor (AR) signaling pathway - cell viability counter screen (AID 743033; note: nearly all actives have a fitted effect of over 45% in size)
[16] = target: Androgen receptor (Homo sapiens) (UniProt P10275); assay: qHTS assay to identify small molecule antagonists of the androgen receptor (AR) signaling pathway (AID 743035; active = well fitted inhibition curve with a large enough effect in the signal ratio in the repeat runs, not every such curve was filed as active; the % refers to the signal ratio)
How it was run: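 Antagonist mode: AR-bla HEK293 cells co-treated with test compounds and agonist R1881 for 16 h at 37C, 5% CO2. Beta-lactamase activity read as FRET fluorescence after 2 h room-temperature substrate loading.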

[17] = target: Androgen receptor (Homo sapiens) (UniProt P10275); assay: qHTS assay to identify small molecule agonists of the androgen receptor (AR) signaling pathway (AID 743036; active = well fitted activation curve with a large enough effect in the signal ratio in the repeat runs, with a control signal flat, not every such curve was filed as active; the % refers to the signal ratio)
How it was run: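 Quantitative HTS of the Tox21 10K library in HEK293 cells bearing a stably integrated UAS-controlled beta-lactamase reporter. Compound exposure lasted 16 h at 37C. Reporter activity was detected by FRET substrate fluorescence after 2 h at room temperature.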

[18] = target: Androgen receptor (Homo sapiens) (UniProt P10275); assay: qHTS assay to identify small molecule agonists of the androgen receptor (AR) signaling pathway using the MDA cell line (AID 743040; note: nearly all actives have a fitted effect of over 20% in size)
How it was run: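 Stable MMTV-luciferase reporter in MDA-kb2 cells; note the promoter carries GR as well as AR response elements. 16 h compound treatment, 37C, 0% CO2; ONE-Glo luminescence endpoint.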

[19] = qHTS assay to identify small molecule antagonists of the androgen receptor (AR) signaling pathway using the MDA cell line - cell viability counter screen (AID 743041; note: nearly all actives have a fitted effect of over 45% in size)
How it was run: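 Using the breast carcinoma line MDA-kb2 AR-luc, test chemicals were co-incubated with R1881 for 16 h; CellTiter-Fluor reagent, added at 15.5 h, provided a fluorescence measure of live cells.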

[20] = qHTS assay to identify small molecule antagonists of the thyroid receptor (TR) signaling pathway - cell viability counter screen (AID 743064); note: nearly all actives have a fitted effect of over 50% in size
How it was run: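 Rat GH3 pituitary tumor cells stably expressing two TR response elements driving luciferase were plated, rested 4 h, then dosed with library compounds and T3 (1 nM final). After 23.5 h at 37 °C, CellTiter-Fluor was added for 30 min and fluorescence recorded.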

Measured: Potency

Chain of Glucocorticoid receptor (Homo sapiens) (P04150 whole entry, looked up): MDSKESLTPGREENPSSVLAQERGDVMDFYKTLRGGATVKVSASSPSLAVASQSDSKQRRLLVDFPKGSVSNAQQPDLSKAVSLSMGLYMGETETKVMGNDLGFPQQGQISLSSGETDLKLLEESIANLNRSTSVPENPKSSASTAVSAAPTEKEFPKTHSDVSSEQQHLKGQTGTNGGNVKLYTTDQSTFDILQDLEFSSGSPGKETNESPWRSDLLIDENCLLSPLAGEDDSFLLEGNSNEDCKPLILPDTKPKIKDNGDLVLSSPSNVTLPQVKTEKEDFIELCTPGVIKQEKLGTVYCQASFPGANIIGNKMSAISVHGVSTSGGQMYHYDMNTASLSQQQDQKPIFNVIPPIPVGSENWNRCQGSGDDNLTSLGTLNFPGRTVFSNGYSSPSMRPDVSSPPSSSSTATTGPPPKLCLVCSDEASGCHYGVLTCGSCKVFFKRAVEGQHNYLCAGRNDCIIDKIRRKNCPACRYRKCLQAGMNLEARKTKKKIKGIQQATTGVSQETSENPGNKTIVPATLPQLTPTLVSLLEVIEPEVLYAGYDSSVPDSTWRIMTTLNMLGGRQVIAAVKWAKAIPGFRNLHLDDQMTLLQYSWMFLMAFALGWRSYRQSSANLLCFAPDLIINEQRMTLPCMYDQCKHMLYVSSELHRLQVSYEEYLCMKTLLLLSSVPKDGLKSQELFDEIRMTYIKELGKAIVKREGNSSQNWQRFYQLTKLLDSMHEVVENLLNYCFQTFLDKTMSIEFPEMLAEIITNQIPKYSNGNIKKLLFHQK
Chain of Androgen receptor (Homo sapiens) (P10275 whole entry, looked up): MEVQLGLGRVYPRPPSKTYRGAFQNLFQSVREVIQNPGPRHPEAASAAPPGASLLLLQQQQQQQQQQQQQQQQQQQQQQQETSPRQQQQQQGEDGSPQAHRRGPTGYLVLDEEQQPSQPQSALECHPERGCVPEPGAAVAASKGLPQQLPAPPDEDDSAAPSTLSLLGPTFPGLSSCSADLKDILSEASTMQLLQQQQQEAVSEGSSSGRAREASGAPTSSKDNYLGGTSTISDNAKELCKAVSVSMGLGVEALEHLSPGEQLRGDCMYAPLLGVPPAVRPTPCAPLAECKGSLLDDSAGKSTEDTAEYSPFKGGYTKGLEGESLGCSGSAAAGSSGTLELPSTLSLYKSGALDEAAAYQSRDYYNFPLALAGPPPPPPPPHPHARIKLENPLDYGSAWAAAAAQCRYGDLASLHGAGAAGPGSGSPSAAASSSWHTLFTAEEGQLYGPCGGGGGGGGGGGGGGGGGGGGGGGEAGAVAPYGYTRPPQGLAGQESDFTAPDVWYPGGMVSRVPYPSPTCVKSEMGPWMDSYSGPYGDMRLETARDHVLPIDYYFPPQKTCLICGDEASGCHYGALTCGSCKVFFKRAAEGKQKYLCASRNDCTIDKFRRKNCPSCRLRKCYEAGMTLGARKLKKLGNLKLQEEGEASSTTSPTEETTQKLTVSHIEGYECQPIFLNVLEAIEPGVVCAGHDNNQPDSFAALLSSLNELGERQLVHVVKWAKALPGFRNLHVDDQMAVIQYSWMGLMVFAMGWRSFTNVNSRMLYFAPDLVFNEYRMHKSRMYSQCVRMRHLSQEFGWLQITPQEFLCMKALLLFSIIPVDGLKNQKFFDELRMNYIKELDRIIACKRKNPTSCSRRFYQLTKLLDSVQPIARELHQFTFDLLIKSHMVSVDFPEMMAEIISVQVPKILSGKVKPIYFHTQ

CCCCC(CC)COC(=O)/C=C/c1ccc(OC)cc1 (stereo unspecified)
inactive: [1] | [2] | [3] | [4] | [5] | [6] | [7] | [8] | [9] | [10] | [11] | [12] | [13] | [14] | [15] | [16] | [17] | [18] | [19] | [20]

O=C(O)CCCCCCCC(=O)O
inactive: [1] | [2] | [3] | [4] | [5] | [6] | [7] | [8] | [11] | [12] | [13] | [14] | [15] | [19] | [20]

C[C@]12C=CC(=O)C=C1CC[C@@H]1[C@@H]2[C@@H](O)C[C@@]2(C)[C@H]1CC[C@]2(O)C(=O)CO
inactive: [1] | [2] | [3] | [4] | [5] | [6] | [7] | [8] | [11] | [12] | [13] | [15] | [19] | [20]

CCCC(CCC)C(=O)O
inactive: [1] | [2] | [3] | [4] | [5] | [6] | [7] | [8] | [9] | [10] | [11] | [12] | [13] | [14] | [15] | [19] | [20]

c1ccc2[nH]ccc2c1
inactive: [1] | [2] | [3] | [4] | [5] | [6] | [8] | [9] | [10] | [11] | [12] | [13] | [14] | [15] | [16] | [17] | [18] | [19] | [20]

COC(=O)[C@H](Cc1ccccc1)NC(=O)[C@@H](N)CC(=O)O (H-Asp-Phe-OMe)
inactive: [1] | [2] | [3] | [4] | [5] | [6] | [7] | [8] | [9] | [10] | [11] | [12] | [13] | [14] | [15] | [19] | [20]

CNC[C@H](O)c1cccc(O)c1
inactive: [1] | [2] | [3] | [4] | [5] | [6] | [7] | [8] | [11] | [12] | [13] | [14] | [15] | [19] | [20]

CCCN(CCC)S(=O)(=O)c1ccc(C(=O)O)cc1
inactive: [1] | [2] | [3] | [4] | [5] | [6] | [7] | [8] | [9] | [10] | [11] | [12] | [13] | [14] | [15] | [16] | [17] | [19] | [20]
